Consider seven compounds from PubChem BioAssay (NCI).

Where “and” joins values, the source holds several entries; their conditions need not be identical. Identical values can stand only once. About 83,000 compounds went through this panel and 20% of them were active in at least one assay; those are over-represented in the sample as a whole.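 Note: values are percent growth. 100 is the growth of untreated cells, values between 100 and 0 indicate rising inhibition; between -100 and 0 indicates cell death.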 Unmarked numbers belong to inactive results. Calls of active or inactive are those of the source. How the source made its calls: active means growth percent below 10; inactive means the rest.

What all share (experiment): NCI-60 one-dose screen, 48 h (100 = growth as untreated, 0 = no growth, -100 = all killed)
In one assay the test system is SK-MEL-2 melanoma. The note with it: 10 µM.
Another assay relates to EKVX NSCLC. As to conditions: 10 µM.
For the next assay, the system named is UO-31 renal. The note with it: 10 µM.
The test system of the next assay is ACHN renal. As to conditions: 10 µM.
The subject of another assay is CAKI-1 renal. As to conditions: 10 µM.
A further assay has as its system A498 renal. As to conditions: 10 µM.
Another assay has as its system MOLT-4 leukemia. As to conditions: 10 µM.
The next assay concerns SR leukemia. The note with it: 10 µM unless noted.
The next assay has as its system OVCAR-8 ovarian. As to conditions: 10 µM.
In another assay the test system is OVCAR-5 ovarian. The note with it: 10 µM.
The subject of another assay is OVCAR-4 ovarian. As to conditions: 10 µM.
The subject of a further assay is SK-OV-3 ovarian. As to conditions: 10 µM.
The subject of a further assay is IGROV1 ovarian. As to conditions: 10 µM.
A further assay concerns OVCAR-3 ovarian. As to conditions: 10 µM.
Another assay relates to HS 578T breast. The note with it: 10 µM.
In a further assay the test system is NCI/ADR-RES ovarian. The note with it: 10 µM.
Another assay deals with SN12C renal. As to conditions: 10 µM.
For a further assay, the system named is TK-10 renal. As to conditions: 10 µM.
The subject of a further assay is CCRF-CEM leukemia. The note with it: 10 µM.
Another assay deals with RPMI-8226 leukemia. The note with it: 10 µM.

Turning to `CCCCCC(C)c1ccc(O)c(C)c1` (centres undefined), the growth in the assay with SK-MEL-2 melanoma was 104%; in the assay on EKVX NSCLC, 108%; in the assay on UO-31 renal, 83.5%; in the assay on ACHN renal it was 101%; with CAKI-1 renal it was 103%; in the assay on A498 renal, 81.9%. Also, the growth is 93% in the assay with MOLT-4 leukemia; 94.3% with SR leukemia; 102% in the assay with OVCAR-8 ovarian; 102% in the assay on OVCAR-5 ovarian; 95.5% with OVCAR-4 ovarian; 106% with SK-OV-3 ovarian. The growth is 117% in the assay with IGROV1 ovarian, 105% with OVCAR-3 ovarian, 105% with HS 578T breast and 102% with NCI/ADR-RES ovarian.

Turning to `CCCCCCCCCCCC[N+](C)(C)Cc1ccccc1`, the growth is -11.9% (active) with SK-MEL-2 melanoma; 10.1% in the assay on SN12C renal; 55.4% in the assay with UO-31 renal; -1.57% (active) with TK-10 renal; 78.7% in the assay on ACHN renal; 82.1% in the assay with CAKI-1 renal. In addition, the growth was 79% in the assay on A498 renal; -15.9% (active) with CCRF-CEM leukemia; -21.9% (active) in the assay on MOLT-4 leukemia; 4.5% (active) in the assay on SR leukemia; -48.3% (active) in the assay with RPMI-8226 leukemia; 11.9% in the assay with OVCAR-8 ovarian. Also, the growth in the assay with OVCAR-5 ovarian was 55.6%; in the assay on OVCAR-4 ovarian, 3.85% (active); with SK-OV-3 ovarian, 34.9%; in the assay on IGROV1 ovarian, -49.2% (active); in the assay on HS 578T breast it was 43.2%; in the assay with NCI/ADR-RES ovarian, 96.8%.

Turning to `Cc1cc(NS(=O)(=O)c2ccc(N=Nc3cc(N=Nc4ccc(S(=O)(=O)Nc5cc(C)nc(C)n5)cc4)c4c(NC(=O)C(Cl)Cl)cccc4c3OC(=O)C(Cl)Cl)cc2)nc(C)n1` (tested in a mixture with another compound), the growth was 100% and 101% in the assay with SN12C renal; 68.9% and 72.2% in the assay on UO-31 renal; 89.5% and 94.4% in the assay with ACHN renal; 96.7% and 88.6% with CAKI-1 renal; 116% and 101% in the assay with A498 renal; 95.3% and 99.6% in the assay with CCRF-CEM leukemia. Further, the growth with MOLT-4 leukemia is 102% and 105%; in the assay with SR leukemia, 103% and 69%; in the assay with RPMI-8226 leukemia, 114% and 101%; in the assay on OVCAR-8 ovarian, 94.8% and 91.7%; in the assay on OVCAR-5 ovarian, 122%; in the assay with OVCAR-4 ovarian, 101% and 94.3%. The growth in the assay on SK-OV-3 ovarian is 103% and 105%; in the assay with IGROV1 ovarian, 104%; in the assay on OVCAR-3 ovarian it was 114% and 93.3%; in the assay on HS 578T breast, 111% and 128%; in the assay with NCI/ADR-RES ovarian, 107% and 104%.

`N=S(c1ccccc1[N+](=O)[O-])c1ccccc1[N+](=O)[O-]`: the growth in the assay with SK-MEL-2 melanoma was 89.2%; in the assay with EKVX NSCLC, 85.8%; with SN12C renal it was 84.9%; in the assay on UO-31 renal, 5.99% (active); in the assay on ACHN renal, 2.38% (active); in the assay on CAKI-1 renal, 85.5%. In addition, the growth with A498 renal was 107%; in the assay with CCRF-CEM leukemia it was 7.69% (active); in the assay with MOLT-4 leukemia it was 98.9%; in the assay on RPMI-8226 leukemia, 72.8%; in the assay on OVCAR-8 ovarian, 96.8%; in the assay on OVCAR-5 ovarian it was 69.6%. For the same compound, the growth is 38.4% in the assay with OVCAR-4 ovarian; 87.2% in the assay on SK-OV-3 ovarian; 53.9% with IGROV1 ovarian; 96.7% with HS 578T breast; 90.4% in the assay with NCI/ADR-RES ovarian.

In the case of `NC(=O)SCC(=O)NNc1ccccc1`, the growth with SK-MEL-2 melanoma is 87.5%; in the assay on EKVX NSCLC, 99.4%; with SN12C renal, 94.9%; with UO-31 renal, 78.9%; in the assay on ACHN renal, 81.1%; in the assay with CAKI-1 renal it was 92.8%. Besides, the growth in the assay with A498 renal is 93.7%; in the assay on CCRF-CEM leukemia, 90.4%; in the assay on MOLT-4 leukemia, 111%; in the assay on SR leukemia, 111%; with RPMI-8226 leukemia it was 105%; in the assay with OVCAR-8 ovarian it was 93.8%. For the same compound, the growth with OVCAR-4 ovarian is 104%; in the assay with SK-OV-3 ovarian, 100%; in the assay on IGROV1 ovarian, 103%; in the assay on HS 578T breast, 100%; in the assay on NCI/ADR-RES ovarian, 95.5%.

`CS(=O)(=O)OC1CC(n2ccc(=O)[nH]c2=O)OC1COC(c1ccccc1)(c1ccccc1)c1ccccc1` (centres undefined): the growth was 103% with SN12C renal; 81.5% with UO-31 renal; 105% in the assay on TK-10 renal; 103% in the assay with ACHN renal; 103% with CAKI-1 renal; 107% in the assay with A498 renal. In addition, the growth in the assay with SR leukemia was 78%; with RPMI-8226 leukemia it was 101%; with OVCAR-8 ovarian it was 104%; with OVCAR-5 ovarian, 98%; with OVCAR-4 ovarian, 106%; with SK-OV-3 ovarian it was 106%. Further, the results for the growth in the assay with IGROV1 ovarian, in the assay with HS 578T breast and in the assay on NCI/ADR-RES ovarian were 92%, 112% and 113%, respectively.

Regarding `CN(C)C(=S)SC(=S)N(C)C`, the growth was 107% and 93.2% in the assay with SK-MEL-2 melanoma; 101% and 103% in the assay on SN12C renal; 91.2% and 79.1% in the assay with UO-31 renal; 113% and 112% with TK-10 renal; 101% and 107% in the assay on ACHN renal; 104% and 103% with CAKI-1 renal. Also, the growth in the assay with A498 renal is 94.7%; in the assay with CCRF-CEM leukemia it was 80.6% and 71.3%; with MOLT-4 leukemia, 92.4% and 85%; with SR leukemia it was 42.6% and 52.1%; with RPMI-8226 leukemia, 62.7%; in the assay on OVCAR-8 ovarian it was 107% and 96.6%. For the same compound, the growth was 106% and 108% in the assay on OVCAR-5 ovarian; 72.9% and 32.9% in the assay with OVCAR-4 ovarian; 115% and 110% with SK-OV-3 ovarian; 96.2% and 94.3% in the assay with IGROV1 ovarian; 98.8% and 96.2% in the assay with OVCAR-3 ovarian; 106% and 102% in the assay with HS 578T breast. For the same compound, the growth in the assay with NCI/ADR-RES ovarian was 104% and 101%.
